Here are results for 36 targets from the supplement of paper PMC10849652.

Of roughly 8,800 targets only a part is listed; those with a hit were picked by preference. About 0.5% of all pairs of compound and target were hits.

Chain of UniProt Q6N063 (Q6N063 whole entry, looked up): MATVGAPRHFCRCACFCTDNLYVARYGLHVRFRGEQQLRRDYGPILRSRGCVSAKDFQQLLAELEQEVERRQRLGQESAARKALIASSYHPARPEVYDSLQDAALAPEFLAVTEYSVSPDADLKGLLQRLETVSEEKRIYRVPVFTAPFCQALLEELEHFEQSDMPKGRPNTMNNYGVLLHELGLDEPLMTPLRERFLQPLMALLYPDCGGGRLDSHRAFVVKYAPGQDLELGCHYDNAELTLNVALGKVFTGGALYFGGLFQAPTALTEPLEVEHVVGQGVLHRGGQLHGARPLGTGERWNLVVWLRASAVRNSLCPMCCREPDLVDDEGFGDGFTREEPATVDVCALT
Chain of UniProt Q96I59 (Q96I59 whole entry, looked up): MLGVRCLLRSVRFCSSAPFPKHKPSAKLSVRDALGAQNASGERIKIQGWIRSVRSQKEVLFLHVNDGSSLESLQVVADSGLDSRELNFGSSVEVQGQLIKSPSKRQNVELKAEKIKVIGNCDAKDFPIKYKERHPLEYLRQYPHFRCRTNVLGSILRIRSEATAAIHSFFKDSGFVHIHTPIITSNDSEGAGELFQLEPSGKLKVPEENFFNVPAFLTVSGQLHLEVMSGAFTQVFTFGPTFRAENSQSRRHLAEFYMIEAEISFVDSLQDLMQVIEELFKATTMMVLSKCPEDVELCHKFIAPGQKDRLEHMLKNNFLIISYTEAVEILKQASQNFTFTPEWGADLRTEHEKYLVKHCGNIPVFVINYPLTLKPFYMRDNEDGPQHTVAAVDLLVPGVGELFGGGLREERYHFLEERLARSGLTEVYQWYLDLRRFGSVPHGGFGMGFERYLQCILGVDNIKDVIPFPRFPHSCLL
Chain of UniProt Q9Y530 (Q9Y530 whole entry, looked up): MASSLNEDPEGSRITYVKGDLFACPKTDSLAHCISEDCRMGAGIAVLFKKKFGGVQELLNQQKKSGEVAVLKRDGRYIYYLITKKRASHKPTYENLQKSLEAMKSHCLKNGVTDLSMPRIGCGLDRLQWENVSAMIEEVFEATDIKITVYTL
Chain of UniProt Q99836 (Q99836 whole entry, looked up): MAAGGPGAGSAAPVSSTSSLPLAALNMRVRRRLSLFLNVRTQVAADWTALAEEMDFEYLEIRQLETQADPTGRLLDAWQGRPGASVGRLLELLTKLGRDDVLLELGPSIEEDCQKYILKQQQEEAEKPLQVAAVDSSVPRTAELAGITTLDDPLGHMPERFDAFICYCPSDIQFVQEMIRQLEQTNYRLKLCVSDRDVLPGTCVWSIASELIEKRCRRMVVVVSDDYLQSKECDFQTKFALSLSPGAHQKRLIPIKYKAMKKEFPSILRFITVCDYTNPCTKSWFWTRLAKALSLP
Chain of UniProt Q5SRE5 (Q5SRE5 whole entry, looked up): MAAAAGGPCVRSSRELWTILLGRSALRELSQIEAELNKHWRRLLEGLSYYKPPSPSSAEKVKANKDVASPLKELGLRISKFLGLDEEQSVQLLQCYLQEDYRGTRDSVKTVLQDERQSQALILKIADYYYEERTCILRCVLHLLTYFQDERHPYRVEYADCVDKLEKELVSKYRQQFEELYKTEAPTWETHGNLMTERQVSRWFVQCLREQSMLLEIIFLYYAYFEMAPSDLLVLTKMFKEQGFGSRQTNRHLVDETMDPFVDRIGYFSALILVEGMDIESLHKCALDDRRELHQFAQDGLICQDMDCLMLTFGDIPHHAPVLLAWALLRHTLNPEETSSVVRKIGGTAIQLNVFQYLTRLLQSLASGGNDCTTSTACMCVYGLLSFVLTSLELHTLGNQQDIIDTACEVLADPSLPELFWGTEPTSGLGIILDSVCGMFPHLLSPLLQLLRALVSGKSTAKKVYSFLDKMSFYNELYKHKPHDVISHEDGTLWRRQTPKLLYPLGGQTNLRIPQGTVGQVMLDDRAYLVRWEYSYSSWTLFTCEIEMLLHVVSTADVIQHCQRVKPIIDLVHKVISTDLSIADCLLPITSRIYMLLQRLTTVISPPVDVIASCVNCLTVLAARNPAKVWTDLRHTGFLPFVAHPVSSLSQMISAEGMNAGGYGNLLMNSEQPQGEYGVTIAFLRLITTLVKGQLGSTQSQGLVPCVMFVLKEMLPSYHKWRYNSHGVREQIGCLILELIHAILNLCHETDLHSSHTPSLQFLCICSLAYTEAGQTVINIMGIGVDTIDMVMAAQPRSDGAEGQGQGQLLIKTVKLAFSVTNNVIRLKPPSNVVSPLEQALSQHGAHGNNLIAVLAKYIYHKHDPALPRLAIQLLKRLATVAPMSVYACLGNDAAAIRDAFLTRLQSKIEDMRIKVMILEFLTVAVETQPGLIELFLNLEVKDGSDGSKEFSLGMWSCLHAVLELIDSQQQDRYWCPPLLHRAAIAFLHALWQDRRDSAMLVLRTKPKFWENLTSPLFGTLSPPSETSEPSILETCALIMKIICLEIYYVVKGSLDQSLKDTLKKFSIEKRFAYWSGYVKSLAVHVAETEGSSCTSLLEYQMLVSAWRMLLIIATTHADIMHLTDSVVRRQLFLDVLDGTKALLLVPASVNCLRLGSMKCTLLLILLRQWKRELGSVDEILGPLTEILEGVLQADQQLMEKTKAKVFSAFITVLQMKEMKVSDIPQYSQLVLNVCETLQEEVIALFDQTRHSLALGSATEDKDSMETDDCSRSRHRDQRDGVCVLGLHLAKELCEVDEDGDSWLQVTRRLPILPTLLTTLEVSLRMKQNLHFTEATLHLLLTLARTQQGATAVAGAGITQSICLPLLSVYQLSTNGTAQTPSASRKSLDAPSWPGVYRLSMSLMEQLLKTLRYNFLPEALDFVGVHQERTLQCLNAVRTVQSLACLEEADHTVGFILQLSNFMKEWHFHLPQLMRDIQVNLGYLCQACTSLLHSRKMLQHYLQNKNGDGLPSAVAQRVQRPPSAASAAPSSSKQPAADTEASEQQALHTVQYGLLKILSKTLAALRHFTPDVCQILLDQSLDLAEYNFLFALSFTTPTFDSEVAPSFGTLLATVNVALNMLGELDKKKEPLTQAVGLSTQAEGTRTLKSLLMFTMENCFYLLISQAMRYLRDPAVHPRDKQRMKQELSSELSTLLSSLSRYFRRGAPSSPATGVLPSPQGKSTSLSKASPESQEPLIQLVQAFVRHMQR
Chain of UniProt Q9ULX3 (Q9ULX3 whole entry, looked up): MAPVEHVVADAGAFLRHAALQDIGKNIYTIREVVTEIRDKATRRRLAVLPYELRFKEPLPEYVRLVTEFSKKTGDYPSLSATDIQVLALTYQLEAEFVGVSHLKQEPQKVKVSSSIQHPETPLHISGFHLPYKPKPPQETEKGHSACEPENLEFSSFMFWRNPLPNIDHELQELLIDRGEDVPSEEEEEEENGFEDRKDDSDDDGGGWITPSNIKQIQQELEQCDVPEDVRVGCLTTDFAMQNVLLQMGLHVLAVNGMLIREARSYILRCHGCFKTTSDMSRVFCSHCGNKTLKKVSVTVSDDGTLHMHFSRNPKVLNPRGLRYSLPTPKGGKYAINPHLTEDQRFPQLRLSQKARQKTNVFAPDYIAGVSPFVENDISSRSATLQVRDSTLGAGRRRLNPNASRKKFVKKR
Chain of UniProt O95644 (O95644 whole entry, looked up): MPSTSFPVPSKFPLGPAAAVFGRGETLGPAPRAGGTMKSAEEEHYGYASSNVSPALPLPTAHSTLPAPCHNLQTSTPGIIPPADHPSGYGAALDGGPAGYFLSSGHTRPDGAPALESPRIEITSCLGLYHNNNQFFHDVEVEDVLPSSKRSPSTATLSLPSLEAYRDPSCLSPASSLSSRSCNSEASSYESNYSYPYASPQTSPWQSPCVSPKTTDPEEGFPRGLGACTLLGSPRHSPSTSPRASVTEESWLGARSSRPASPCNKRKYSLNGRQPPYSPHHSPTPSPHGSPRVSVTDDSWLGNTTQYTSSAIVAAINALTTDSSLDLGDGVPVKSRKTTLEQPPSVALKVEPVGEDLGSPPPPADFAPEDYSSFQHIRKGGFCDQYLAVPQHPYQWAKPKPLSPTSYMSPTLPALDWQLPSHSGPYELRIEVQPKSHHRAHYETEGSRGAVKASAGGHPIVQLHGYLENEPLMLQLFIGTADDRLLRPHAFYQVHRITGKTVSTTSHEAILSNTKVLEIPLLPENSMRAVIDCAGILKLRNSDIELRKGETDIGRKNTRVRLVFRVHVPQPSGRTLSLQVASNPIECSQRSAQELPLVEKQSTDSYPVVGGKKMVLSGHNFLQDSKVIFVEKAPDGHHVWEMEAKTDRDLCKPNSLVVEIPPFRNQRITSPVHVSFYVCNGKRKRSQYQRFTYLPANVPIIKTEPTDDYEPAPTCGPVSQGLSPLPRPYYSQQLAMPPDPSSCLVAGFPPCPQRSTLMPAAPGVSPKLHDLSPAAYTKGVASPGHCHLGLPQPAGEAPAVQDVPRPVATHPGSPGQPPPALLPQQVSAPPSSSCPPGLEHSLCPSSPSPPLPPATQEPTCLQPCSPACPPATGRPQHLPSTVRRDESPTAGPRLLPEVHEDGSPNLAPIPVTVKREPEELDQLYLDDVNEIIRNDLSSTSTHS
Chain of UniProt P49757 (P49757 whole entry, looked up): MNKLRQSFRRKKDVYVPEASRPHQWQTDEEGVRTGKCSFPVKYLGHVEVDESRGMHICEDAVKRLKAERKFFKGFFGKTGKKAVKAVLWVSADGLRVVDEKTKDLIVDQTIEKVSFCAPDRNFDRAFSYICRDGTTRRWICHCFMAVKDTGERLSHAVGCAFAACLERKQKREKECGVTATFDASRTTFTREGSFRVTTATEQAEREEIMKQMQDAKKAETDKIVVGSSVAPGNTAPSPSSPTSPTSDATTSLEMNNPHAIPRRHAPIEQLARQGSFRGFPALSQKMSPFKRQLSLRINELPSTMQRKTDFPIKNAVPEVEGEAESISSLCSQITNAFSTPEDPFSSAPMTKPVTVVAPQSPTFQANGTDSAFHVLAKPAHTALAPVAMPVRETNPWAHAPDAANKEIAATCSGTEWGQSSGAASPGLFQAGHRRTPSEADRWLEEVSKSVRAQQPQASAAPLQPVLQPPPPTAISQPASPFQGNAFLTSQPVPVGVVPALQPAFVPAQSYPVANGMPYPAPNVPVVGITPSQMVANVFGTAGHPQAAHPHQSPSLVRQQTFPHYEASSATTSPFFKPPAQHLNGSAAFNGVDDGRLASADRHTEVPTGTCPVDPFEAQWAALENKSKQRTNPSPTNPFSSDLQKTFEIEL

Compound in this experiment: C1=CC=C2C(=C1)C3=NNC4=CC=CC(=C43)C2=O
The experiment in a line: log2 fold change, soluble protein after heating vs DMSO (PISA); higher = thermal stabilisation; K562 lysate, 10 uM; active = over 0.2 and 3.5 SD of the protein, either way, in both replicates (recomputed). The method in brief:
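Log-two fold change in thermal stability relative to solvent controls is reported from duplicates. For each sample, crude K562 extract from dounce-homogenised pellets in PBS pH 7.4 with 1 mM MgCl2, at 1 mg/mL protein, was treated with 10 μM compound for 30 min. Aliquots heated for 3 min across 48°C-58°C were pooled, brought to 0.5% NP-40 at 4°C and cleared at 21,000xg for 90 min. The supernatant was quantified by TMTpro 16plex LC-MS/MS with channel sums equalised.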
In the case of NUP93 (UniProt Q8N1F7), the log2 fold change was -0.049 (inactive).

PANK4 (UniProt Q9NVE7): the log2 fold change was -0.052 (inactive).

As to NIPSNAP3A (UniProt Q9UFN0), the log2 fold change is 0.015 (inactive).

In the case of OSBP2 (UniProt Q969R2), the log2 fold change is -0.075 (inactive).

In the case of MTCH2 (UniProt Q9Y6C9), the log2 fold change was -0.031 (inactive).

As to NUP160 (UniProt Q12769), the log2 fold change is -0.075 (inactive).

As to NEK7 (UniProt Q8TDX7), the log2 fold change is 0.103 (inactive).

Take NLRP2 (UniProt Q9NX02): the log2 fold change was -0.021 (inactive).

NUMB (UniProt P49757): the log2 fold change was -0.029 (inactive).

Regarding NEK9 (UniProt Q8TD19), the log2 fold change was 0.154 (inactive).

Consider MSH6 (UniProt P52701), for which the log2 fold change was -0.025 (inactive).

Turning to NIFK (UniProt Q9BYG3), the log2 fold change was 0.01 (inactive).

As for OGFOD2 (UniProt Q6N063), the log2 fold change was 0.001 (inactive).

Turning to NFATC1 (UniProt O95644), the log2 fold change was 0.009 (inactive).

For NFIC (UniProt P08651), the log2 fold change was -0.082 (inactive).

In the case of OARD1 (UniProt Q9Y530), the log2 fold change is -0.031 (inactive).

For NOB1 (UniProt Q9ULX3), the log2 fold change was -0.016 (inactive).

With NARS2 (UniProt Q96I59), the log2 fold change is -0.04 (inactive).

As for NUP188 (UniProt Q5SRE5), the log2 fold change is -0.034 (inactive).

Regarding NFKBIE (UniProt O00221), the log2 fold change was -0.026 (inactive).

NNT (UniProt Q13423): the log2 fold change was -0.033 (inactive).

With ORC5 (UniProt O43913), the log2 fold change is -0.016 (inactive).

MYO1D (UniProt O94832): the log2 fold change is -0.083 (inactive).

Turning to OTUD7B (UniProt Q6GQQ9), the log2 fold change is -0.076 (inactive).

Consider NUF2 (UniProt Q9BZD4), for which the log2 fold change is -0.047 (inactive).

For the target PBK (UniProt Q96KB5), the log2 fold change was -0.001 (inactive).

Take NUDT4 (UniProt Q9NZJ9): the log2 fold change was 0.039 (inactive).

Regarding MYD88 isoform 6 (UniProt Q99836), the log2 fold change was -0.025 (inactive).

Consider MRPL53 (UniProt Q96EL3), for which the log2 fold change is -0.049 (inactive).

Regarding MTMR6 (UniProt Q9Y217), the log2 fold change is -0.052 (inactive).

Consider NELFCD (UniProt Q8IXH7), for which the log2 fold change was -0.044 (inactive).

In the case of NPLOC4 isoform 2 (UniProt Q8TAT6), the log2 fold change was -0.016 (inactive).

As to NCOR2 (UniProt C9J0Q5), the log2 fold change is -0.173 (inactive).

As to NUDT5 (UniProt Q9UKK9), the log2 fold change was -0.023 (inactive).

As to NMT1 (UniProt P30419), the log2 fold change is 0.062 (inactive).

On to PARD3 (UniProt Q8TEW0), for which the log2 fold change is 0.007 (inactive).
